High-throughput results from PubChem BioAssay.
hcDAF12 agonist: H. contortus DAF-12 activation, primary screen; HEK293 hcDAF-12 lit1-tk-luc reporter, luminescence; 0% DMSO, 100% Δ7-dafachronic acid; activation, % at 6.8 µM; actives 1.4% (n = 370,000); AID 652067;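 active = activation above the mean of all tested compounds plus 3 SD, cut at about 5.5% in these data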;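 note: 100% = response to 3 µM Δ7-dafachronic acid high control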
DAX1 inh-1: inhibitors of human orphan nuclear receptor DAX1 (NR0B1) | P51843 | HEK293 Gal4-DAX1 luciferase reporter, luminescence | inhibition, % at 6.75 µM | actives 0.99% (n = 340,000) | AID 504766;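 active = inhibition above the mean over all tested compounds plus 3 SD, cut at about 4.2% in these data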;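 note: 0% = DAX1-transfected cells with DMSO and 100% = empty-vector control cells with DMSO; inhibition shows as a rise in luminescence from relieved DAX1 repression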
ssDAF-12 act: activators of S. stercoralis DAF-12 nuclear receptor. HEK293 ssDAF-12/GRIP1 lit1-tk-luc reporter, luminescence; % of 3 µM dafachronic acid response. AID 652126. activation, % at 6.8 µM. actives 1% (n = 370,000);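 active = activation above the mean over all tested compounds plus 3 SD, cut at about 0.9% in these data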;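 note: 0% = DMSO-only wells and 100% = 3 µM delta7-dafachronic acid wells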
hgDAF-12 ag: activates the H. glycines DAF-12 receptor ligand-binding domain; HEK293 GAL4-hgDAF12 UAS-luciferase reporter, agonist luminescence; normalized to butyrate control; activation, % at 6.8 µM; actives 1.8% (n = 370,000);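 active = activation above a cutoff set at the mean of all screened compounds plus 3 SD, cut at about 10% in these data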;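 note: 0% = DMSO wells and 100% = sodium butyrate wells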
DAX1 inh-2: inhibitors of DAX1 repression of SF-1 activated StAR promoter. AID 652010. HEK293T StAR-luciferase reporter, SF-1/DAX-1 repression relief. actives 1.1% (n = 370,000). inhibition, % at 6.8 µM;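 active = inhibition above the mean over all tested compounds plus 3 SD, cut at about 3.6% in these data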;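 note: 0% = DAX-1 cells with DMSO and 100% = cells lacking DAX-1 with DMSO; higher inhibition means more luminescence from relief of DAX-1 repression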
PolyA inh: inhibitors of polyadenylation in S. cerevisiae; activity score, % at 12 µM; actives 0.02% (n = 300,000); S. cerevisiae SKY197-pL101 polyadenylation reporter, beta-gal luminescence; efflux-impaired pdr1/pdr3 knockout yeast; score 100 = 6 SD above DMSO;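 active = lowest replicate activity score at least 50, where 100 means six control SD above control mean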;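 note: yeast exposed to compound for 9 h at 30 °C; higher score means more reporter readthrough which indicates perturbed polyadenylation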
DAX1 conf: NR0B1 (human) inhibition, confirmation; shares compounds with DAX1 inh-2; inhibition, % at 6.8 µM; actives 87% (n = 2,400); HEK293T StAR-promoter luciferase reporter, SF-1/DAX-1 repression;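 active = inhibition above the average of every tested compound plus 3 SD, cut at about 3.8% in these data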;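 note: 0% = DAX-1 cells with DMSO and 100% = no DAX-1 control cells with DMSO; active compounds raise luminescence by relieving repression of the StAR reporter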
Target sequence (P51843 whole entry, looked up): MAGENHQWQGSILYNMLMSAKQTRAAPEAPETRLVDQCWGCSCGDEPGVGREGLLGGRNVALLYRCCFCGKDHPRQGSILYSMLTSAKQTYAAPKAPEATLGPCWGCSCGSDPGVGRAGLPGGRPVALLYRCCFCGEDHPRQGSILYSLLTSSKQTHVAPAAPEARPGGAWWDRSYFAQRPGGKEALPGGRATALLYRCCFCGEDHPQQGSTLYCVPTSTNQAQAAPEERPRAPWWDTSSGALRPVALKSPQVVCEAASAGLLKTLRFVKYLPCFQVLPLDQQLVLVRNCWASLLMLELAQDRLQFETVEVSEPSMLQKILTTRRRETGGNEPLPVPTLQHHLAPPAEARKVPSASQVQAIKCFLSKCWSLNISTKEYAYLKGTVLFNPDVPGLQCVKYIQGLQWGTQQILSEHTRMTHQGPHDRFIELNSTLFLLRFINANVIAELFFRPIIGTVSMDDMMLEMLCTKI
SF1 AF2mut Luc: nonselective inhibitor or artifact in SF-1 mutant DAX1 counter-screen; HEK293 StAR-luciferase, SF-1 AF2 mutant, luminescence; actives 78% (n = 2,400); AID 652136; shares compounds with DAX1 inh-2; inhibition, % at 6.8 µM;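 active = inhibition above the mean of all tested compounds plus 3 SD, cut at about 3% in these data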;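 note: 0% = DAX-1 transfected cells with DMSO and 100% = cells without DAX-1 with DMSO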
LXR ag: counter-screen for hcDAF-12 agonists: agonists of human LXR-beta; shares compounds with hcDAF12 agonist; HEK293 Gal4-LXR tk-luc reporter, luminescence, 24 h; normalized: DMSO 0%, positive control 100%; activation, % at 6.8 µM; 3,400 tested, under 10 active; AID 743027;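 active = mean percent activation of the reporter above a cutoff set as the average over tested compounds plus their standard deviation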
hcDAF12 ag: hcDAF-12 agonism, confirmation assay; AID 743032; activation, % at 6.8 µM; actives 61% (n = 3,400); shares compounds with hcDAF12 agonist; HEK293 hcDAF-12 lit1-tk-luc reporter, luminescence; % of Δ7-dafachronic acid response;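 active = mean activation across triplicate tests above the threshold derived from the earlier primary screen, cut at about 5.5% in these data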;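 note: 0% = DMSO only wells and 100% = 3 µM Δ7-dafachronic acid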
hgDAF12 conf: hgDAF-12 agonism, confirmation assay; shares compounds with hgDAF-12 ag; HEK293 GAL4-hgDAF12 luciferase reporter, agonist mode; percent of butyrate response; activation, % at 6.8 µM; actives 80% (n = 3,300);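 active = mean activation over triplicate wells above the hit cutoff derived from the earlier primary screen, cut at about 11% in these data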;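 note: 0% = DMSO low control and 100% = 2 mM sodium butyrate high control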
LXR ag 2: LXR-beta agonism as DAF-12 counter-screen | 3,300 tested, under 10 active | shares compounds with hgDAF-12 ag | AID 743051 | HEK293 Gal4-LXR luciferase reporter, 24 h | activation, % at 6.8 µM;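 active = mean activation of the triplicate above a set limit carried over from the primary screen, none filed active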
Active calls of the source: *. In the library only some 4.1% were active in any assay of this set; here they are far more common.

Screening CC1CCN(c2ncnc3c2cnn3-c2ccccc2)CC1 returned hcDAF12 agonist 4, DAX1 inh-1 2, ssDAF-12 act 0, hgDAF-12 ag 15*, DAX1 inh-2 7.7*, PolyA inh -4, DAX1 conf 14*, SF1 AF2mut Luc 12*, hgDAF12 conf 14* and LXR ag 2 1.
Screening Clc1ccc(Nc2ncnc3c2cnn3-c2ccccc2)cc1 returned hcDAF12 agonist 0, DAX1 inh-1 1, ssDAF-12 act -2, hgDAF-12 ag 2, DAX1 inh-2 2 and PolyA inh 16.
Screening O=C(NCc1ccccc1)C(c1ccccc1)n1c(C2CC2)nc2ccccc21 (centres undefined) returned hcDAF12 agonist 2, ssDAF-12 act 1.9*, hgDAF-12 ag 20*, DAX1 inh-2 6.1*, DAX1 conf 11*, SF1 AF2mut Luc 5.2*, hgDAF12 conf 16* and LXR ag 2 1.
Screening COc1ccc(OCCOCCN2CCc3ccccc3C2)cc1 returned hcDAF12 agonist 0, DAX1 inh-1 -1, ssDAF-12 act 0, hgDAF-12 ag 0, DAX1 inh-2 0 and PolyA inh 9.
For Cc1ccc(N(C(=O)CNC(=O)c2ccco2)C(C(=O)NC2CCCCC2)c2ccncc2)c(C)c1 (centres undefined) the results were hcDAF12 agonist 0, DAX1 inh-1 1, ssDAF-12 act -1, hgDAF-12 ag 0, DAX1 inh-2 0 and PolyA inh -19.
Screening CCOC(=O)[C@@H]1[C@H]2COc3cc(OC)ccc3[C@@H]2N2C(=O)N(c3ccccc3)C(=O)[C@@]12C returned hcDAF12 agonist 0, DAX1 inh-1 0, ssDAF-12 act -1, hgDAF-12 ag 1 and DAX1 inh-2 2.
O=C(NCc1ccccc1)C(c1ccccc1)n1c(-c2ccncc2)nc2ccccc21 (centres undefined) was read as hcDAF12 agonist 1, ssDAF-12 act -1, hgDAF-12 ag 0 and DAX1 inh-2 1.
Screening CN(CC(=O)Nc1ccccc1Br)C(=O)c1cc2c(s1)CCCCC2 returned hcDAF12 agonist 2, DAX1 inh-1 4.2*, ssDAF-12 act 0, hgDAF-12 ag 14*, DAX1 inh-2 6.4*, PolyA inh -5, DAX1 conf 7.5*, SF1 AF2mut Luc 4.9*, hgDAF12 conf 11* and LXR ag 2 0.
`COc1cccc(N2CC(C(=O)Nc3c(C(N)=O)oc4ccccc34)CC2=O)c1` (centres undefined) gave hcDAF12 agonist 2, DAX1 inh-1 1, ssDAF-12 act -1, hgDAF-12 ag 1, DAX1 inh-2 1 and PolyA inh 10.
For Cc1ccnc(NC(=O)/C=C/c2ccccc2[N+](=O)[O-])c1 the results were hcDAF12 agonist 9.3*, ssDAF-12 act 1.8*, hgDAF-12 ag 21*, DAX1 inh-2 5.0*, PolyA inh -9, DAX1 conf 14*, SF1 AF2mut Luc 8.1*, LXR ag 2, hcDAF12 ag 8.3*, hgDAF12 conf 20* and LXR ag 2 1.
For CCOC(=O)C1CCN(c2ncnc3c2cnn3-c2ccccc2)CC1 the results were hcDAF12 agonist -3, DAX1 inh-1 0, ssDAF-12 act -1, hgDAF-12 ag -4, DAX1 inh-2 0 and PolyA inh -23.
For O=C(Nc1nc2c(s1)CCCC2)c1ccc2ncsc2c1 the results were hcDAF12 agonist 6.2*, DAX1 inh-1 0, ssDAF-12 act 1.0*, hgDAF-12 ag 16*, DAX1 inh-2 8.0*, PolyA inh 6, DAX1 conf 10*, SF1 AF2mut Luc 3.2*, hgDAF12 conf 12* and LXR ag 2 1.
`CC(C)(C)Nc1ncnc2c1cnn2-c1ccccc1` gave hcDAF12 agonist 5, DAX1 inh-1 1, ssDAF-12 act 1, hgDAF-12 ag 16*, DAX1 inh-2 9.0*, PolyA inh -1, DAX1 conf 15*, SF1 AF2mut Luc 4.7*, hgDAF12 conf 12* and LXR ag 2 1.
For CCC(=O)Nc1ccc2c(c1)ncn2-c1ccc(C)cc1 the results were hcDAF12 agonist 3, DAX1 inh-1 2, ssDAF-12 act 0, hgDAF-12 ag 13*, DAX1 inh-2 7.4*, PolyA inh -27, DAX1 conf 9.0*, SF1 AF2mut Luc 5.5*, hgDAF12 conf 11* and LXR ag 2 0.
For OCCN1CCN(c2cnc(-c3ccsc3)cn2)CC1 the results were hcDAF12 agonist 5, ssDAF-12 act 1, hgDAF-12 ag 17*, DAX1 inh-2 5.9*, DAX1 conf 10.0*, SF1 AF2mut Luc 6.2*, hgDAF12 conf 13* and LXR ag 2 1.
Screening CN(c1ccccc1)S(=O)(=O)c1cccc(NC(=O)CN2C(=O)NC3(CCCC3)C2=O)c1 returned hcDAF12 agonist 1, DAX1 inh-1 0, ssDAF-12 act -1, hgDAF-12 ag 1 and DAX1 inh-2 2.
CC(C)Nc1ncnc2c1cnn2-c1ccc(Cl)cc1 was read as hcDAF12 agonist 4, DAX1 inh-1 -1, ssDAF-12 act 1, hgDAF-12 ag 16*, DAX1 inh-2 4.8*, PolyA inh 1, DAX1 conf 11*, SF1 AF2mut Luc 3, hgDAF12 conf 4 and LXR ag 2 1.
Cc1ccccc1-c1cnc(C(O)c2ccc(Cl)cc2C)[nH]1 (centres undefined) was read as hcDAF12 agonist 0, ssDAF-12 act -1, hgDAF-12 ag 3 and DAX1 inh-2 0.
